BoNT-A LC inh2 – inhibitors of Botulinum neurotoxin A light chain protease. multiplex microsphere protease substrate cleavage, flow cytometry. inhibition, % at 10 µM. 360,000 compounds, 0.17% hits. AID 588499
BoNT F protease – inhibitors of Botulinum neurotoxin F light chain protease; Multiplex microsphere protease cleavage assay, flow cytometry; inhibition, % at 10 µM; 360,000 compounds, 0.22% hits; in the data active = inhibition above about 35%, passing the limit was not always enough; inconclusive = no clear call, values can overlap the other calls
Anthrax LF inh2 – blocks Bacillus anthracis lethal factor protease; P15917; multiplex microsphere protease cleavage assay, LF; inhibition, % at 10 µM; 360,000 compounds, 0.12% hits; AID 588501
Target sequence (P15917 whole entry, looked up): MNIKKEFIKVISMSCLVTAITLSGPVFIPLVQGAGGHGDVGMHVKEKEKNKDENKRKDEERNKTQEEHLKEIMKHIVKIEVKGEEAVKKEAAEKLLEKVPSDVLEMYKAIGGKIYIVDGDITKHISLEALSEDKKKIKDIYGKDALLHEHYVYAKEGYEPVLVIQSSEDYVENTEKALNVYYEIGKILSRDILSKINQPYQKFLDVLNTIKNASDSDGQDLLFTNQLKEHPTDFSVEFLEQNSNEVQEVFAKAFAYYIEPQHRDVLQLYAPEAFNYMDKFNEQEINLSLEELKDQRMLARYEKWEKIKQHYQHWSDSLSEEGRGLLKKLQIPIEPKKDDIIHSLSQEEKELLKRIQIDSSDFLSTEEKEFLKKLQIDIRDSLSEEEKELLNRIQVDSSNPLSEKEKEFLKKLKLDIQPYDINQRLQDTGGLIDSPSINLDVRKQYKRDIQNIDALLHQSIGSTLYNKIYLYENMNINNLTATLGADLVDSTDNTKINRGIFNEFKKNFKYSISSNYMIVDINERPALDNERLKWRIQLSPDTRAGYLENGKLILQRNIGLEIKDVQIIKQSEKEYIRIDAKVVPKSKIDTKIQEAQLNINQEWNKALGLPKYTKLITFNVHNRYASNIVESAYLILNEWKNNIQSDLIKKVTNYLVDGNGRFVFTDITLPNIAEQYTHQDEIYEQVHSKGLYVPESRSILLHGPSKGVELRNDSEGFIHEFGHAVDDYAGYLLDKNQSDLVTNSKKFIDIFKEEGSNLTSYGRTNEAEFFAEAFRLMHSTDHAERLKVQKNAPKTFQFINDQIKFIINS
Autofluor counter – flagged as autofluorescent in microsphere protease counterscreen | compound autofluorescence counterscreen, microsphere flow cytometry; active compounds read high | fluorescence intensity (concentration not given with the values) | 360,000 compounds, 3.1% hits | AID 624483; in the data active = fluorescence intensity above about 16000; inconclusive = no clear call, values can overlap the other calls
Vc quorum ag – inducers of Vibrio cholerae quorum light production without autoinducers | V. cholerae BH1578 lux reporter, luminescence, 6 h | activation, % at 18.7 µM | 350,000 compounds, 0.16% hits | AID 588436; in the data active = activation mostly above about 9.7%, no sharp cut-off; inconclusive = no clear call, values can overlap the other calls; inactive = mostly below about 3.7%
Hits are given with their value; – = inactive; ? = inconclusive; · = not tested or not shown. Rows were chosen to be rich in hits. Some 3.5% of all compounds tested hit in one or more screens of this group. Cut-off read from the data, not from the text of the source, unless noted: active = inhibition above about 30%; inconclusive = no clear call, values can overlap the other calls; inactive = below that.

SMILES	BoNT-A LC inh2	BoNT F protease	Anthrax LF inh2	Autofluor counter	Vc quorum ag
Cc1nnc(-c2cnn(-c3ccccc3)c2N)n1Cc1ccncc1	?	–	–	20279	–
Clc1ccc(-c2nnc3n2CCCC3)cc1	–	–	–	21835	–
COC(=O)NC1CCS(=O)(=O)C1 (stereo unspecified)	?	–	–	17672	–
CCN(CC)S(=O)(=O)c1ccc(C(=O)NCc2nnc(SCC(=O)OC)n2C)cc1	–	–	–	18096	–
CCn1c(SCC(N)=O)nc2sc3c(c2c1=O)CCN(C)C3	·	·	·	·	–
CS(=O)(=O)c1ccc(-c2csc(C(O)(c3ccccc3)C(F)(F)F)n2)cc1 (stereo unspecified)	–	–	–	–	–
O=C(c1cc2ncc(Br)cn2n1)N1CCOCC1	?	–	–	24596	–
Cc1cnc(C(=O)OCC(=O)NC23CC4CC(CC(C4)C2)C3)cn1	–	–	–	20090	–
O=C(CC1SC2=NCCN2C1=O)Nc1ccc(Cl)cc1 (stereo unspecified)	–	–	–	17758	–
O=C(Nc1ccc2c(c1)C(=O)N(CC1CCCO1)C2=O)c1ccc(Cl)c(Cl)c1 (stereo unspecified)	?	–	–	22241	–
O=C(c1cc2nc(-c3ccccc3)cc(C(F)(F)F)n2n1)N1CCOCC1	–	–	–	21930	–
Clc1ccccc1-c1nn2c(-c3ccccn3)nnc2s1	–	–	–	22234	–
COc1ccc(CCN2CC(O)=C(c3nc(C)cs3)C2=N)cc1OC	–	–	–	23439	–
NC(=O)COc1cccc2cccnc12	–	–	–	16622	–
CC(=O)Nc1cccc(Oc2cnc3ccccc3n2)c1	–	–	–	18766	–
CN1CCC(N(C)C(=O)/C(C#N)=C/c2ccc(OC(F)F)cc2)CC1	–	–	–	–	–
Clc1ccc(CSc2snnc2-c2ccccc2)cc1	?	?	?	?	–
Cc1cc[n+](-c2ccccc2)c2ccccc12	–	–	–	–	–
O=S(=O)(Cc1cc(Sc2ccc(Cl)cc2)nc(-c2ccccc2)n1)c1ccccc1	–	–	–	–	–
CCN(CC)c1ccc(/C=C(\C#N)C(=O)c2ccc(Br)cc2)cc1	49	61	46	97679	–
CCOC(=O)c1cc2c(C)n(-c3ccc(C)cc3)c(C)c2ccc1=O	–	–	–	22981	–
Nc1nc(N)c2c(ccc3c2ccn3Cc2cccc([N+](=O)[O-])c2)n1	–	–	–	–	·
C=CCn1c(SCC(=O)c2ccc(Br)cc2)nnc1C(CC(C)C)NC(=O)c1cccs1 (stereo unspecified)	?	–	–	22563	–
N#Cc1ncc(Cl)c2ccccc12	?	?	–	–	–
Cc1nn(C)cc1CN(C)C(=O)c1cc2nc(-c3ccco3)cc(C(F)(F)F)n2n1	–	–	–	–	–
SMILES	BoNT-A LC inh2	BoNT F protease	Anthrax LF inh2	Autofluor counter	Vc quorum ag
Cn1c(Cc2ccccc2)nnc1SCC(=O)Nc1ccccc1	–	–	–	–	–
Nc1ccc(N2CCN(C(=O)c3ccco3)CC2)cc1	–	–	–	20148	–
COc1ccc(N/C=C/C(=C(C#N)C#N)N(C)C)cc1	–	–	–	–	–
COc1ccc(OC)c(NC2c3ncccc3C(=O)N2Cc2ccco2)c1 (stereo unspecified)	–	–	–	16912	–
O=C(COc1ccc(S(=O)(=O)N2CCCC2)cc1Cl)NC1CCCC1	–	–	–	20890	–
Cc1cc(C)cc(-n2nnc3ccccc3c2=O)c1	–	–	–	–	–
O=[N+]([O-])c1ccccc1OCCCn1cnc2ccccc21	–	–	–	–	–
CC(C)(C)n1cnnc1Sc1ncccc1[N+](=O)[O-]	–	–	–	–	–
CCOC(=O)CC(=O)CSc1nc2c(sc(=S)n2-c2ccccc2)c(=O)[nH]1	?	–	–	21967	–
CC(C)Cc1nc2sc3c(NCc4ccco4)ncnc3c2c2c1COC(C)(C)C2	–	–	–	–	–
O=C(O)c1ccc(NS(=O)(=O)c2ccc(NC(=O)c3ccccc3Cl)cc2)cc1	–	–	–	–	–
Cc1c(-c2ccccc2)nc(N)c(C#N)c1-c1ccco1	–	–	–	20557	–
Cc1ccccc1C(=O)NCC(=O)OC(C)C(=O)NCc1ccco1 (stereo unspecified)	–	–	–	?	–
CN(C)/C=C1\SC(=S)N(c2ccc(F)cc2)C1=O	·	·	·	·	–
O=C(NCCNC(=O)c1cc(OCC(F)(F)F)ccc1OCC(F)(F)F)Nc1cccc(C(F)(F)F)c1	?	–	–	24354	–
CC(C)(C)c1ccccc1NC(=O)c1cccnc1	?	–	–	16565	–
CCOC(=O)c1c(C)n(CCN2CCN(C)CC2)c2ccc(OC)cc12	–	–	–	20539	–
CCOC(=O)c1nc(SC)n(C)c1C(=O)OCC	–	?	–	–	–
CCOC(=O)CSc1nc2c(sc(=S)n2-c2ccc(CC)cc2)c(=O)[nH]1	–	–	–	–	–
O=C(NCc1cccnc1)c1noc2c1CCCCC2	–	–	–	–	–
Cc1cc(C(=O)NC(C)C2CCCO2)cs1 (stereo unspecified)	?	–	–	16328	–
CC(C)(C)c1nc(NC(=O)Nc2ccccc2)sc1Br	–	–	–	–	–
S=c1[nH]nc(C2CCCCC2)n1/N=C/c1ccc(Br)s1	?	39	–	–	–
O=C(N/N=C/c1ccc(OCc2ccccc2)cc1)c1cccs1	–	–	–	20999	–
O=C(c1ccccn1)N(Cc1ccco1)C1(C(=O)NC2CCCC2)CCCCC1	–	–	–	–	–
SMILES	BoNT-A LC inh2	BoNT F protease	Anthrax LF inh2	Autofluor counter	Vc quorum ag
CC(=O)N(Cc1ccccc1C)c1cccc(C)c1C	–	–	–	–	–
Cc1nc(Nc2ccc3c(c2)OCO3)c2oc3ccccc3c2n1	?	–	–	24138	–
CC1CCCCN1C(=O)COC(=O)/C=C/c1ccc2ccccc2n1 (stereo unspecified)	–	–	–	–	–
CC1(C)CC(NCCN2CCN(C3=CC(=C(C#N)C#N)CC(C)(C)C3)CC2)=CC(=C(C#N)C#N)C1	–	–	–	–	–
COc1cc(OC)c(-c2nc3cnccc3n2C)cc1OC	?	–	–	16895	–
O=C(C1CC(=O)N(C2CCCC2)C1)N1CCN(c2ccccc2)CC1 (stereo unspecified)	–	–	–	–	–
CCN1CCCC1CNCc1cc(OC)c(OC)c(OC)c1 (stereo unspecified)	–	–	–	24874	–
Cc1ccc(S(=O)(=O)Nc2cccc(S(=O)(=O)Nc3ccccc3C(=O)O)c2)c(C)c1	–	–	–	–	–
COc1ccc(C2OC(=O)CC2C(=O)NCc2ccc(Cl)cc2)cc1OC (stereo unspecified)	–	–	–	–	–

Source: PubChem BioAssay (several laboratories)
